Laboratory results taken from PubChem BioAssay (NCI).
The panel holds about 79,000 compounds, 15% with a hit somewhere; the sample as a whole holds those more often. Activity calls are given as the source filed them. No stated cut-off is given here; in the data, active means growth inhibition above about 70%; inactive means the rest.

What was measured:
[1] = NCI Yeast Anticancer Drug Screen. Data for the wt2 strain (AID 169);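 further: 0% = growth of vehicle-treated yeast cultures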; settings: S. cerevisiae wt2 strain growth inhibition, stronger effect = higher value
Outline: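 Inhibition of yeast growth was determined after compound treatment, normalised to controls receiving only vehicle.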

[2] = NCI Yeast Anticancer Drug Screen. Data for the mlh1 strain (AID 171);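 further: 0% = growth of vehicle-treated control cultures of the same strain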; settings: S. cerevisiae mlh1 strain growth inhibition, stronger effect = higher value
Outline: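 Vehicle-normalised growth inhibition of a repair- or checkpoint-altered yeast strain following compound treatment.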

[3] = NCI Yeast Anticancer Drug Screen. Data for the sgs1 strain (AID 173);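 further: 0% = growth of vehicle-only control cultures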; settings: S. cerevisiae sgs1 mutant, stronger effect = higher value
Outline: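 Screen format: yeast with repair or checkpoint alterations, compound exposure, growth read relative to vehicle.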

[4] = NCI Yeast Anticancer Drug Screen. Data for the mlh1 rad18 strain (AID 175); settings: S. cerevisiae mlh1 rad18 strain growth inhibition, stronger effect = higher value
Outline: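 Vehicle-treated cultures served as the reference for growth inhibition in a yeast strain carrying DNA damage repair alterations exposed to each compound.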

[5] = NCI Yeast Anticancer Drug Screen. Data for the rad18 strain (AID 177); settings: S. cerevisiae rad18 mutant growth inhibition, stronger effect = higher value
Outline: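 Test articles were incubated with altered yeast defective in DNA damage repair. Results are given as inhibition of growth versus vehicle.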

[6] = NCI Yeast Anticancer Drug Screen. Data for the rad52 strain (AID 147);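 further: 0% = growth of vehicle-treated control cultures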; settings: S. cerevisiae rad52 mutant growth inhibition, stronger effect = higher value
Outline: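 Vehicle-treated cultures served as the reference for growth inhibition of compound-exposed yeast bearing a DNA repair mutation.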

[7] = NCI Yeast Anticancer Drug Screen. Data for the wt1 strain (AID 149);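 further: 0% = growth of vehicle-treated wt1 cultures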; settings: S. cerevisiae wt1 strain (SPY 50644) growth inhibition, stronger effect = higher value
Outline: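 wt1 yeast, compound-treated; % growth inhibition vs vehicle control.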

[8] = NCI Yeast Anticancer Drug Screen. Data for the rad50EPP+ strain (AID 151);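 further: 0% = growth of vehicle-treated control cultures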; settings: S. cerevisiae rad50 mutant strain, stronger effect = higher value
Outline: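 In this screen, rad50EPP+ yeast were exposed to compounds. Growth inhibition was scored against vehicle-treated controls.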

[9] = NCI Yeast Anticancer Drug Screen. Data for the mgt1 strain (AID 153); settings: S. cerevisiae mgt1 mutant growth inhibition, stronger effect = higher value
Outline: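 mgt1 strain exposed; growth vs vehicle control recorded as inhibition.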

[10] = NCI Yeast Anticancer Drug Screen. Data for the rad50 strain (AID 155);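 further: 0% = growth of vehicle-only cultures of the same strain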; settings: S. cerevisiae rad50 strain growth inhibition, stronger effect = higher value
Outline: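 Genetically altered yeast (DNA repair pathway); compound treatment; growth inhibition vs vehicle ctrl.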

[11] = NCI Yeast Anticancer Drug Screen. Data for the mec2-1 strain (AID 157); settings: S. cerevisiae mec2-1 strain, stronger effect = higher value
Outline: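 Vehicle-treated cultures served as reference for growth inhibition of compound-exposed mec2-1 yeast.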

[12] = NCI Yeast Anticancer Drug Screen. Data for the rad14 strain (AID 159);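 further: 0% = growth of vehicle-treated control cultures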; settings: S. cerevisiae rad14 strain growth inhibition, stronger effect = higher value
Outline: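 Test compounds were applied to a repair-deficient yeast strain. Its growth was then compared with that of cultures given vehicle alone, and inhibition was expressed relative to those controls.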

[13] = NCI Yeast Anticancer Drug Screen. Data for the sgs1 mgt1 strain (AID 161);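 further: 0% = growth of cultures given vehicle only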; settings: S. cerevisiae sgs1 mgt1 strain, stronger effect = higher value
Outline: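 Genetically altered yeast, compound exposure, growth inhibition relative to vehicle.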

[14] = NCI Yeast Anticancer Drug Screen. Data for the CLN2oe strain (AID 163);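 further: 0% = growth of vehicle-only control cultures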; settings: S. cerevisiae CLN2oe strain, stronger effect = higher value
Outline: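 Inhibition relative to vehicle-treated yeast is reported. Cells: strain with genetic alteration in cell-cycle control, grown with compound.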

[15] = NCI Yeast Anticancer Drug Screen. Data for the cln2 rad14 strain (AID 165);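 further: 0% = growth equal to vehicle treated cultures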; settings: S. cerevisiae cln2 rad14 strain, stronger effect = higher value
Outline: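 Each compound was tested on cln2 rad14 yeast. Inhibition of growth was calculated against vehicle-exposed controls.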

[16] = NCI Yeast Anticancer Drug Screen. Data for the bub3 strain (AID 167); settings: S. cerevisiae bub3 mutant strain, stronger effect = higher value
Outline: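 Yeast carrying a defined mutation is treated with each compound, and growth is compared with that of vehicle-exposed cells to give inhibition.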

[17] = at 5.0 µM (retest, dose inferred, filed as 0.5)
[18] = at 50.0 µM (retest, dose inferred, filed as 5.0)

Measured: growth inhibition

CN(C)C=NC1CCC(C(C)(C)C)CC1 (centres undefined)
active: [1]; at 33.0 µM 88% | [1]; at 100.0 µM 99% | [2]; at 33.0 µM 94% | [2]; at 100.0 µM 99% | [3]; at 33.0 µM 95% | [3]; at 100.0 µM 99% | [4]; [18] 98% | [4]; at 50.0 µM 98.2% | [5]; at 33.0 µM 93% | [5]; at 100.0 µM 99%
inactive: [1]; at 1.2 µM 0% | [1]; at 3.7 µM 4% | [1]; at 11.0 µM 34% | [2]; at 1.2 µM 8% | [2]; at 3.7 µM 1% | [2]; at 11.0 µM 47% | [3]; at 1.2 µM 1% | [3]; at 3.7 µM 2% | [3]; at 11.0 µM 55% | [4]; [17] -32% | [5]; at 1.2 µM -3% | [5]; at 3.7 µM 8% | [5]; at 11.0 µM 54%

COC(=O)NC1C(C)OC(OC2C/C=C(/C)C3C=CC4C(OC5CC(OC6CC(O)C(OC7CC(O)C(OC)C(C)O7)C(C)O6)C(O)C(C)O5)C(C)CC(C)C4C3(C)/C(O)=C3\C(=O)OC4(CC(C)C(CO)=CC4/C=C\2C)C3=O)CC1(C)[N+](=O)[O-] (centres undefined)
inactive: [6]; at 1.2 µM 15% | [6]; at 3.7 µM 40% | [6]; at 11.0 µM 41% | [6]; at 33.0 µM 38% | [6]; at 100.0 µM 21% | [7]; at 1.2 µM 10% | [7]; at 3.7 µM 22% | [7]; at 11.0 µM 20% | [7]; at 33.0 µM 22% | [7]; at 100.0 µM 10% | [8]; at 1.2 µM 10% | [8]; at 3.7 µM 8% | [8]; at 11.0 µM 11% | [8]; at 33.0 µM 5% | [8]; at 100.0 µM 11% | [9]; at 1.2 µM -7% | [9]; at 3.7 µM 2% | [9]; at 11.0 µM -1% | [9]; at 33.0 µM 8% | [9]; at 100.0 µM 7% | [10]; at 1.2 µM 5% | [10]; at 3.7 µM 16% | [10]; [17] 23% | [10]; at 11.0 µM 22% | [10]; at 33.0 µM 21% | [10]; [18] 40% | [10]; at 50.0 µM 5.7% | [10]; at 100.0 µM 16% | [11]; at 1.2 µM 2% | [11]; at 3.7 µM -5% | [11]; [17] 9% | [11]; at 11.0 µM -4% | [11]; at 33.0 µM 5% | [11]; [18] 34% | [11]; at 50.0 µM -7.4% | [11]; at 100.0 µM -3% | [12]; at 1.2 µM 13% | [12]; at 3.7 µM 19% | [12]; at 11.0 µM 14% | [12]; at 33.0 µM 16% | [12]; at 100.0 µM 13% | [13]; [17] 13% | [13]; [18] 27% | [13]; at 50.0 µM 9.1% | [14]; at 1.2 µM 27% | [14]; at 3.7 µM 15% | [14]; at 11.0 µM 20% | [14]; at 33.0 µM 18% | [14]; at 100.0 µM 28% | [15]; [17] 44% | [15]; [18] 33% | [15]; at 50.0 µM 14.8% | [16]; at 1.2 µM 22% | [16]; at 3.7 µM 19% | [16]; [17] 34% | [16]; at 11.0 µM 13% | [16]; at 33.0 µM 9% | [16]; [18] 26% | [16]; at 50.0 µM 10.7% | [16]; at 100.0 µM 9% | [1]; at 1.2 µM -42% | [1]; at 3.7 µM -37% | [1]; at 11.0 µM -47% | [1]; at 33.0 µM -30% | [1]; at 100.0 µM -21% | [2]; at 1.2 µM -4% | [2]; at 3.7 µM 5% | [2]; at 11.0 µM 3% | [2]; at 33.0 µM 3% | [2]; at 100.0 µM -2% | [3]; at 1.2 µM 0% | [3]; at 3.7 µM -8% | [3]; at 11.0 µM -15% | [3]; at 33.0 µM -13% | [3]; at 100.0 µM -10% | [4]; [17] 27% | [4]; [18] 65% | [4]; at 50.0 µM 10.6% | [5]; at 1.2 µM 1% | [5]; at 3.7 µM 17% | [5]; at 11.0 µM 14% | [5]; at 33.0 µM 14% | [5]; at 100.0 µM 13%

CNC(=O)OCc1c(COC(=O)NC)c(-c2ccc(Cl)c(Cl)c2)n2c1SCC2
inactive: [6]; at 1.2 µM 0% | [6]; at 3.7 µM 0% | [6]; at 11.0 µM 3% | [6]; at 33.0 µM 14% | [7]; at 1.2 µM -1% | [7]; at 3.7 µM 0% | [7]; at 11.0 µM -1% | [7]; at 33.0 µM -3% | [7]; at 100.0 µM 6% | [8]; at 1.2 µM -3% | [8]; at 3.7 µM -3% | [8]; at 11.0 µM -3% | [8]; at 33.0 µM -3% | [8]; at 100.0 µM 4% | [9]; at 1.2 µM -4% | [9]; at 3.7 µM -1% | [9]; at 11.0 µM -1% | [9]; at 33.0 µM -3% | [9]; at 100.0 µM 12% | [10]; at 1.2 µM -1% | [10]; at 3.7 µM -3% | [10]; [17] -17% | [10]; at 11.0 µM -3% | [10]; at 33.0 µM 4% | [10]; [18] 35% | [10]; at 50.0 µM 65.7% | [11]; at 1.2 µM -2% | [11]; at 3.7 µM -4% | [11]; [17] 0% | [11]; at 11.0 µM -3% | [11]; at 33.0 µM -4% | [11]; [18] 18% | [11]; at 50.0 µM 27.3% | [11]; at 100.0 µM 38% | [12]; at 1.2 µM 0% | [12]; at 3.7 µM 2% | [12]; at 11.0 µM 4% | [12]; at 33.0 µM 18% | [13]; [17] -5% | [13]; [18] 32% | [13]; at 50.0 µM 39.4% | [14]; at 1.2 µM -1% | [14]; at 3.7 µM -6% | [14]; at 11.0 µM -6% | [14]; at 33.0 µM -5% | [14]; at 100.0 µM -1% | [15]; [17] -3% | [15]; [18] 23% | [15]; at 50.0 µM 25.1% | [16]; at 1.2 µM -2% | [16]; at 3.7 µM -5% | [16]; [17] 0% | [16]; at 11.0 µM -4% | [16]; at 33.0 µM -6% | [16]; [18] 9% | [16]; at 50.0 µM 4.3% | [16]; at 100.0 µM 20% | [1]; at 1.2 µM -1% | [1]; at 3.7 µM -2% | [1]; at 11.0 µM -2% | [1]; at 33.0 µM -5% | [1]; at 100.0 µM 25% | [2]; at 1.2 µM -1% | [2]; at 3.7 µM -2% | [2]; at 11.0 µM -3% | [2]; at 33.0 µM -2% | [2]; at 100.0 µM 44% | [4]; [17] 2% | [4]; [18] 58% | [5]; at 1.2 µM 0% | [5]; at 3.7 µM 3% | [5]; at 11.0 µM 11% | [5]; at 33.0 µM 48%
active: [6]; at 100.0 µM 76% | [10]; at 100.0 µM 76% | [12]; at 100.0 µM 85% | [4]; at 50.0 µM 86% | [5]; at 100.0 µM 95%
